Shown are actives, neighbours in structure and some others; about 1.5% of the full set was active somewhere.
Rin1-Abl PPI inh: inhibitors of human Rin1-Abl protein interaction. P00519+Q13671. TR-FRET Rin1/Abl binding, biochemical. inhibition, % at 7.35 µM. 360,000 tested, 0.4% active. AID 588664; in the data active = inhibition above about 5%, passing the limit was not always enough
Target sequence (P00519 whole entry, looked up): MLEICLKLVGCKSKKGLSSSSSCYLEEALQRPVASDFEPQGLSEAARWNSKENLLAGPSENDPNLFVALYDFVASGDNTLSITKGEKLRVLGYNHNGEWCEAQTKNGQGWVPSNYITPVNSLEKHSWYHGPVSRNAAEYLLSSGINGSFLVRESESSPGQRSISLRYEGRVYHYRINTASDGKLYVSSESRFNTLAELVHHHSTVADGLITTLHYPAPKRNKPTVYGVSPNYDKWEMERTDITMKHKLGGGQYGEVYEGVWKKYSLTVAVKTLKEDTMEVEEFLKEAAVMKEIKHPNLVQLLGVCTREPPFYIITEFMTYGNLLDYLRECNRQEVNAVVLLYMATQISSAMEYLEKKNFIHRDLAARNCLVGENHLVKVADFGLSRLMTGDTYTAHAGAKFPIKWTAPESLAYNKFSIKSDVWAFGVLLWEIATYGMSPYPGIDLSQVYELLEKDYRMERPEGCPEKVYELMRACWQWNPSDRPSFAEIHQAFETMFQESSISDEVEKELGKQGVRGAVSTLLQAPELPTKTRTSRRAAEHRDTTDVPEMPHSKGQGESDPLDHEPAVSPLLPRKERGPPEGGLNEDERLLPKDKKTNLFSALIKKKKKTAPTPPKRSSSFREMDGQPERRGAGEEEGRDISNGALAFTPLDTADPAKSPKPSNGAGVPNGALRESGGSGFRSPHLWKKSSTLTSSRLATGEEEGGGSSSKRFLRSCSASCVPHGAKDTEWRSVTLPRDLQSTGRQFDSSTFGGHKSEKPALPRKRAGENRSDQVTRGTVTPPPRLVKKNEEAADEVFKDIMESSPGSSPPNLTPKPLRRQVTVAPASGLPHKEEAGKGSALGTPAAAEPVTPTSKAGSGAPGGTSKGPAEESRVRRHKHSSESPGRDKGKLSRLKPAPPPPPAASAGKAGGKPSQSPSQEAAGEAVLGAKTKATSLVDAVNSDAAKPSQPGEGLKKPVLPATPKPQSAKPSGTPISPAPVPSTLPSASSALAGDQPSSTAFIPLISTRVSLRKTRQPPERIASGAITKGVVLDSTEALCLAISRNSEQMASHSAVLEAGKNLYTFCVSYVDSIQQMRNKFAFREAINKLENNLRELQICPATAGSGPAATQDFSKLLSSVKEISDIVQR
Target sequence (Q13671 whole entry, looked up): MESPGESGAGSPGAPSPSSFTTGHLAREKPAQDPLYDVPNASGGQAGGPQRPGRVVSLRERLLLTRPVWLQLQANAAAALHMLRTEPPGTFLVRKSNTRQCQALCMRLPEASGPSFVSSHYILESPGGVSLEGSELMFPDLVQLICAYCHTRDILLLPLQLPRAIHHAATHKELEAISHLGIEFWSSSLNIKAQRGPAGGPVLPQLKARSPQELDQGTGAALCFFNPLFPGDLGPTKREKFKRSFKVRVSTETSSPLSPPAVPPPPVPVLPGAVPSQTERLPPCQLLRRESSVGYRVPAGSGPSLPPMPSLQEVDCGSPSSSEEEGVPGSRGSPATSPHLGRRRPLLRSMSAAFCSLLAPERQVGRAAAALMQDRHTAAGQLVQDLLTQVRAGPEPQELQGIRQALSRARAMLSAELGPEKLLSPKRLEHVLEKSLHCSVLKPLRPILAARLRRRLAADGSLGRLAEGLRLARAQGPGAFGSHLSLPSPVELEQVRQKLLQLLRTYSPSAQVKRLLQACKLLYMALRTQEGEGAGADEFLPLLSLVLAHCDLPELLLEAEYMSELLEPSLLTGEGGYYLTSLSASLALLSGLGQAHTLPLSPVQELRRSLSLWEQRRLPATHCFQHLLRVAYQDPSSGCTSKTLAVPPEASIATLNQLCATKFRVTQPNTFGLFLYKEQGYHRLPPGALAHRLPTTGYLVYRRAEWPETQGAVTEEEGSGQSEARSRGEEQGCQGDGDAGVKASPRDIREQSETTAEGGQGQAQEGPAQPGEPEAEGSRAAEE
sPLA2-III inh: Inhibits HGIII-sPLA2 liposome hydrolysis, primary screen; Q9NZ20; QFRET BODIPY PC-A2 liposome hydrolysis, fluorescence; inhibition, % at 12.2 µM; 370,000 tested, 0.56% active; AID 743126;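 active = inhibition above mean plus 3 SD of compounds lying within the high and low control bounds, cut at about 19% in these data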
ARNT-TACC3 inh: disruptors of human ARNT/TACC3 interaction | Q9Y6A5 | AlphaScreen His-ARNT PAS-B/GST-TACC3 binding, luminescence; TACC3 fragment carries E629A point mutation | inhibition, % at 9.99 µM | 390,000 tested, 0.66% active | AID 623870;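 active = mean inhibition of replicates at least 50% and at least half of replicates each reaching 50%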
AI-2 QS modul: modulators of Vibrio harveyi AI-2 quorum sensing system; Vibrio harveyi JMH597 AI-2 luminescence/OD600 ratio, 9 h; stronger effect = lower value; strain lacks LuxN and CqsS sensors; 0 = neutral-control median; activity change, % at 7.5 µM; 300,000 tested, 0.4% active; in the data active = activity change below about -75%, passing the limit was not always enough;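 note: luminescence divided by OD600 gain over 9 h not by final OD600 alone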
hGIII sPLA2 conf: human GIII-sPLA2 inhibition, confirmation | inhibition, % at 12.2 µM | recombinant hGIII-sPLA2, BODIPY PC-A2 QFRET fluorescence | shares compounds with sPLA2-III inh | 2,000 tested, 34% active;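 active = mean inhibition across triplicates above the hit cutoff set in the earlier primary screen, cut at about 19% in these data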
BODIPY interf: counter-screen for HGIII-sPLA2 inhibitors: 535nm fluorescence interference; shares compounds with sPLA2-III inh; BODIPY FL product fluorescence interference, QFRET; inhibition, % at 12.2 µM; 2,000 tested, 8.5% active;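 active = average inhibition above the solvent-only control mean plus 3 SD, cut at about 6% in these data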
535nm interf DR: interferes with 535nm fluorescence in dose response counter-screen | IC50, µM | shares compounds with sPLA2-III inh | 240 tested, under 10 active | AID 743455 | BODIPY FL product fluorescence interference, cell-free;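 active = IC50 at or below 10 µM; inactive = IC50 above 10 µM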
Each line names hits and unclear results; the compound was inactive in the other large screens (follow-up assays come after a bar, where shown); ! = a repeat was not active.

CN(C)c1ccc(/C=N/NC(=O)c2ccn(C)n2)cc1	sPLA2-III inh 20.1 (no result: AI-2 QS modul) | hGIII sPLA2 conf inactive | BODIPY interf inactive
Cc1nn(CC(=O)N(C)C)c(=O)c2ccccc12	none
CC1=CC(C)(C)NC(=S)N1c1ccc2ccccc2c1	none
CN(C)C(=O)C[C@H]1CC[C@H]2[C@@H](COC[C@H](O)CN2CC2CCCC2)O1	none (no result: Rin1-Abl PPI inh, sPLA2-III inh, AI-2 QS modul)
CN1c2ccc([N+](=O)[O-])cc2N(C)C1(C)c1ccccc1 (stereo not drawn)	sPLA2-III inh 25 | hGIII sPLA2 conf 44 | BODIPY interf 8.0
Cc1cccc(C(=O)NNC(=S)NC(=O)c2cccs2)c1	sPLA2-III inh 28 | hGIII sPLA2 conf 27 | BODIPY interf inactive
CC(C)NC(=O)N(C)C[C@@H]1Oc2ncc(-c3cncnc3)cc2C(=O)N([C@@H](C)CO)C[C@H]1C	none (no result: Rin1-Abl PPI inh, sPLA2-III inh, AI-2 QS modul)
O=C(c1cccnc1)N1C[C@H]2[C@@H](c3ccccc31)[C@H](CO)N2C(=O)Nc1ccccc1F	none (no result: Rin1-Abl PPI inh, sPLA2-III inh, AI-2 QS modul)
COc1ccc(OCCCC(=O)NCCc2nc3ccccc3[nH]2)cc1	none
CC/C(=N/NC(=O)c1ccc(Br)cc1)c1ccc(OCCN2CCOCC2)cc1	sPLA2-III inh 20.7 | hGIII sPLA2 conf inactive | BODIPY interf inactive
C[C@H]1CN([C@@H](C)CO)C(=O)c2cc(C3=CCCC3)cnc2O[C@@H]1CN(C)Cc1ccc(C(=O)O)cc1	none (no result: Rin1-Abl PPI inh, sPLA2-III inh, AI-2 QS modul)
CCCOc1ccc(C(=O)NC(=S)Nc2nc3ccccc3s2)cc1	sPLA2-III inh 26 | hGIII sPLA2 conf inactive | BODIPY interf inactive
C[C@H](CO)N1C[C@H](C)[C@H](CN(C)C)Oc2ccc(NC(=O)NC3CCCCC3)cc2CC1=O	none (no result: Rin1-Abl PPI inh, sPLA2-III inh, AI-2 QS modul)
FC(F)(F)c1cc(-c2ccccc2)nc(N2CCCCCC2)n1	sPLA2-III inh 20 | hGIII sPLA2 conf inactive | BODIPY interf inactive
CCNC(=S)NNC(=O)c1cccc(Br)c1	sPLA2-III inh 22 | hGIII sPLA2 conf 33 | BODIPY interf inactive
CC1=NN(c2ccc(C(=O)O)cc2)C(=O)CC1	none
OC(CSc1ccncc1)CC(O)c1ccccc1 (stereo not drawn)	none (no result: Rin1-Abl PPI inh, sPLA2-III inh, AI-2 QS modul)
Cc1cccc(NC(=O)CCCN2C(=S)NC(C)(C)CC2C)c1C (stereo not drawn)	none
CN1CCN(CC(O)COc2ccc(C(=O)O)cc2)CC1 (stereo not drawn)	sPLA2-III inh 19.3 | hGIII sPLA2 conf inactive | BODIPY interf inactive
O=C(NNc1nc(-c2ccccc2)cs1)c1cccs1	sPLA2-III inh 33 (no result: ARNT-TACC3 inh) | hGIII sPLA2 conf 49 | BODIPY interf 11
O=C(COC(=O)/C=C/c1ccc(Cl)cc1)Nc1ccc2c(c1)OCCO2	sPLA2-III inh 22 (no result: ARNT-TACC3 inh) | hGIII sPLA2 conf inactive | BODIPY interf inactive
COc1ccc(C(=O)NC(=S)NNC(=O)c2ccncc2)cc1Br	sPLA2-III inh 29 (no result: AI-2 QS modul) | hGIII sPLA2 conf 26 | BODIPY interf inactive
COc1ccc(C(=O)NNC(=S)NC(=O)c2cccs2)cc1	sPLA2-III inh 21, AI-2 QS modul -81 | hGIII sPLA2 conf 40 | BODIPY interf inactive | 535nm interf DR inactive
CCSC1=NCCN1S(=O)(=O)c1ccccc1	none
Cc1ccc(-c2c[n+](Cc3cccc(Cl)c3)c3n2CCC3)cc1	none
Cc1cccc(N2CCN(C(=O)CCN3C(=S)NC(C)(C)CC3C)CC2)c1C (stereo not drawn)	sPLA2-III inh 28.1 | hGIII sPLA2 conf inactive | BODIPY interf inactive
COc1cc2c(cc1OC)C(c1ccc([N+](=O)[O-])cc1)NCC2 (stereo not drawn)	sPLA2-III inh 19.5 | hGIII sPLA2 conf inactive | BODIPY interf inactive
COc1ccc(CN2CCN(c3ccccn3)CC2)c(OC)c1C	sPLA2-III inh 19.3! | hGIII sPLA2 conf inactive | BODIPY interf inactive
Cc1onc(-c2c(Cl)cccc2Cl)c1C(=O)N/N=C(\N)COc1ccc(Cl)cc1	sPLA2-III inh 27.9 | hGIII sPLA2 conf 31.4 | BODIPY interf inactive | 535nm interf DR inactive
CC1=CC(C)(C)NC(=S)N1c1cccc2ccccc12	sPLA2-III inh 20 | hGIII sPLA2 conf 31 | BODIPY interf inactive | 535nm interf DR inactive
CO[C@H]1CN(C)C(=O)c2ccc(NS(C)(=O)=O)cc2OC[C@@H](C)N(C(=O)C2CC2)C[C@H]1C	none (no result: Rin1-Abl PPI inh, sPLA2-III inh, AI-2 QS modul)
Cc1ccc(C(C)NC(=S)NC2CCCCC2)cc1C (stereo not drawn)	sPLA2-III inh 19.6 | hGIII sPLA2 conf inactive | BODIPY interf inactive
CN(C)C=NC1=NN(c2cccc(C(F)(F)F)c2)CC1	sPLA2-III inh 21.2 | hGIII sPLA2 conf inactive | BODIPY interf inactive
O=C1NC(=S)N(C(=O)c2ccc(F)cc2)/C1=C/c1cccnc1	sPLA2-III inh 20 (no result: ARNT-TACC3 inh) | hGIII sPLA2 conf inactive | BODIPY interf inactive
CCN(CC)CCNC(=S)Nc1ccc(Cl)cc1	sPLA2-III inh 21.2 | hGIII sPLA2 conf inactive | BODIPY interf inactive
O=C(COC(=O)C1CCC1)Nc1ccc(Oc2ccccc2)cc1	none
COc1ccc(-c2nnc(SCc3ccccc3F)o2)cc1	none (no result: ARNT-TACC3 inh)
Cc1cccc(C(=O)NNC(=S)NC(=O)c2ccccc2)c1	sPLA2-III inh 23, AI-2 QS modul inconclusive | hGIII sPLA2 conf 36 | BODIPY interf inactive | 535nm interf DR inactive
CCCNC(=O)C[C@H]1CC[C@@H]2[C@H](COc3ccc(NC(=O)c4ccccc4)cc3C(=O)N2C)O1	none (no result: Rin1-Abl PPI inh, sPLA2-III inh, AI-2 QS modul)
CC1CCCCC1NC(=O)CCn1c(=S)[nH]c2ccccc2c1=O (stereo not drawn)	sPLA2-III inh 21.0 (no result: ARNT-TACC3 inh, AI-2 QS modul) | hGIII sPLA2 conf 19.5 | BODIPY interf inactive
CC(=O)Nc1ccc(NC(=O)C(NC(=O)c2ccc(Cl)cc2)C(C)C)cc1 (stereo not drawn)	none (no result: ARNT-TACC3 inh, AI-2 QS modul)
Cc1ccc(C2(C)NC(=O)N(CC(=O)Nc3ccc4c(c3)CCC4)C2=O)cc1 (stereo not drawn)	none (no result: ARNT-TACC3 inh, AI-2 QS modul)
Cc1ccc2c(c1)C(=O)C(=O)N2Cc1ccc(Cl)cc1	sPLA2-III inh 20.8 (no result: AI-2 QS modul) | hGIII sPLA2 conf 23.0 | BODIPY interf inactive
COc1cccc(NC(=O)Nc2ccc3c(c2)C(=O)N(C)[C@H]2CC[C@H](CC(=O)NCCc4ccccc4)O[C@@H]2CO3)c1	none (no result: Rin1-Abl PPI inh, sPLA2-III inh, AI-2 QS modul)
CC1CCCN(C(=O)CSc2nnc(-c3ccc(O)cc3)o2)C1 (stereo not drawn)	none
O=C(C[C@H]1C=C[C@H](NS(=O)(=O)c2cccc(F)c2)[C@H](CO)O1)NCc1ccc2c(c1)OCO2	none (no result: Rin1-Abl PPI inh, sPLA2-III inh, AI-2 QS modul)
C1=CCC(CN2CCN(C3CCCCCC3)CC2)CC1 (stereo not drawn)	sPLA2-III inh 20 | hGIII sPLA2 conf inactive | BODIPY interf inactive
CSc1nc(N)c(C#N)c(-c2ccc(Cl)cc2)c1C#N	sPLA2-III inh 22 | hGIII sPLA2 conf 24 | BODIPY interf inactive
C[C@@H]1CCCCO[C@@H](CN(C)C(=O)Cc2ccccc2)[C@@H](C)CN([C@@H](C)CO)C(=O)c2cc(NC(=O)CCC(F)(F)F)ccc2O1	none (no result: Rin1-Abl PPI inh, sPLA2-III inh, AI-2 QS modul)
COC(=S)Nc1cccc(C(F)(F)F)c1	none

Screens as filed in PubChem BioAssay.
